Results on 40 compounds are retold here after PubChem BioAssay (NCI).

About 83,000 compounds went through this panel and 20% of them were active in at least one assay; those are over-represented in the sample as a whole.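 Assay: single dose, 48 h. Readout: percent growth (0 = no net growth; negative = cell death). Active: <10.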 A number with no mark means an inactive call. The source made the active and inactive calls.

This assay has as its system HCC-2998 colon. Briefly: NCI-60 one-dose screen, 48 h (100 = growth as untreated, 0 = no growth, -100 = all killed). To be noted: 10 µM unless noted. On the procedure:
Growth inhibition of the HCC-2998 human tumor cell line is measured as a screen for anti-cancer activity. Cells are grown in 96 well plates and exposed to the test compound for 48 hours. Compounds are tested at a single concentration, which is 10^-5 M for most compounds. The reported endpoint is percent growth (GI% or GIPRCNT), where numbers from 0 - 100% represent growth inhibition, and numbers from -100% - 0 represent cell death. For example, a value of 40 represents 60% growth inhibition. A value of 0 means no net growth occurred over the course of the experiment. A value of -40 indicates 40% of cells at the beginning of the experiment died by the end of the experiment. A value of -100 means all cells are dead at the end of the experiment.
NCI-60 Human Tumor Cell Lines Screen was performed using the standard one-dose NCI protocol, which is described in more detail at https://dtp.cancer.gov/discovery_development/nci-60/default.htm.
Compounds with GIPRCNT values below 10 were considered active. Activity score was based on GIPRCNT using the following formula: […]
Score is 0 for GIPRCNT values of 100 or above, 50 for GIPRCNT values of 0, and 100 for GIPRCNT values of -100.
Consider `CC1(C)CCCC2=C1C(=O)N(SC(Cl)(Cl)Cl)C2=O`, for which the growth was 96.5%.

In the case of `CCCCCCCCCCCC[N+]1(CCCCCCCCCCCC)CCCC(C)C1` (stereo not given), the growth was -96.6% (active).

As for `NC1=C(Br)C(=O)c2ncccc2C1=O`, the growth was 26.9%.

For `CCCCCCCCCCCC[n+]1ccccc1` (tested in a mixture with another compound), the growth was -47.7% (active).

As for `Oc1ccc2ccccc2c1N=Nc1ccccn1`, the growth was 45.2%.

As for `NC(=S)Nc1ccc2c(c1)Cc1ccccc1-2`, the growth was 97.6%.

In the case of `CCCOC(=O)c1nc(N(CC2CCCCC2)C(=O)NC)sc1/N=C/c1ccccc1`, the growth is -78.7% (active).

`O=C(Nc1ccc(Cl)c(Cl)c1)OCc1ccco1`: the growth was 56.4%.

As to `Nc1nc(-c2ccccc2)nc(N)c1N=O`, the growth is 103%.

Turning to `NCCCN(CCCN)CCCNCc1c2ccccc2c(CNCCCN(CCCN)CCCN)c2ccccc12`, the growth is 97.6%.

Consider `COc1cc(-c2ccc(-[n+]3nc(-c4ccc([N+](=O)[O-])cc4)nn3-c3ccc([N+](=O)[O-])cc3)c(OC)c2)ccc1-[n+]1nc(-c2ccc([N+](=O)[O-])cc2)nn1-c1ccc([N+](=O)[O-])cc1`, for which the growth is 29.8%.

In the case of `CC(=O)Nc1ccc(C(=O)CCl)cc1`, the growth is 102%.

Take `CCCCCCCCCCCCCCCCSC(=NCC)NCC`: the growth was -64.9% (active).

With `Cc1cc(C(=C2C=CC(=Nc3ccccc3)C=C2)c2ccc(Nc3ccccc3)cc2)ccc1N`, the growth is -90.7% (active).

For `Cc1nnc(N/N=C/c2ccc([N+](=O)[O-])o2)[nH]c1=O`, the growth was 22.2%.

In the case of `COC(=O)c1ccc(=O)c2nc3/c(=C/O)c(O)cc(=O)c3[nH]c12`, the growth is 24.9%.

Regarding `COc1ccc2nc3cc(Cl)ccc3c(NCCCCCN3CCCCC3)c2c1`, the growth is -76.7% (active).

Turning to `Oc1ccc(Cl)cc1Cc1cc(Cl)ccc1O`, the growth was 50.7%.

As to `CCCCC(C=O)(C=C=C(C)C)CC` (stereo not given), the growth was 109%.

Consider `CC(C)(C)CC(C)(C)c1ccc(OCCOCCSC(=N)N)cc1`, for which the growth is -32.3% (active).

On to `CC(C)N=C(N)/N=C(\N)Nc1ccc2ccc3ccccc3c2c1`, for which the growth was -90.9% (active).

On to `CCC1C[N+]2=C(c3cc(OC)c(OC)cc3CC2)c2c1cc1n2CCc2cc(OC)c(OC)cc2-1` (stereo not given), for which the growth was 34%.

With `COc1c(C)c2c(c(O)c1C/C=C(\C)CCC(=O)O)C(=O)OC2`, the growth is 33.3%.

For the compound `CCCCCC/C=C1\CCC(CN2CCCC2)C1=O` (stereo not given), the growth was 107%.

Consider `Oc1ccc(Cl)cc1C(c1cc(Cl)ccc1O)C(Cl)(Cl)Cl`, for which the growth was -45.5% (active).

For `Cc1ccccc1N=C(N)Nc1ccccc1C` (tested in a mixture with another compound), the growth was 97.8%.

As for `Cc1cc2cccnc2c2ncccc12`, the growth is 29.5%.

Take `COC(=O)C(=[N+]=[N-])C(=O)c1ccc([N+](=O)[O-])o1`: the growth was 107%.

For `CCCCCCC1N=C(N)N=C(N)N1c1cccc(Cl)c1` (stereo not given), the growth was 10.3%.

`N#C/C(=N\Nc1ccc(Cl)cc1)C(=O)C1CC1`: the growth is 72.1%.

As for `O=C1/C(=C/c2ccccn2)CCc2ccccc21`, the growth was 100%.

Take `NNc1cccc([N+](=O)[O-])c1`: the growth is 110%.

With `CCSc1nc2ccccc2o1`, the growth was 117%.

Consider `CCOc1cc(F)c([N+](=O)[O-])cc1[N+](=O)[O-]`, for which the growth is 98.7%.

Turning to `O=[N+]([O-])c1ccc2c(c1)Cc1ccccc1-2`, the growth was 98.3%.

Take `CCCCCCCCCCCCCCCc1ccc(C(=O)C[n+]2ccccc2)cc1`: the growth is -83.4% (active).

As for `C[n+]1ccccc1C[n+]1ccccc1`, the growth was 110%.

In the case of `CC(/C=N/NC(N)=S)Cc1ccc(C(C)C)cc1` (stereo not given), the growth was 51.9%.

For `CCN(CC)CC(O)CNc1ccc(NCC2CO2)c2c1C(=O)c1ccccc1C2=O` (stereo not given), the growth is -83.5% (active).

As for `Oc1ccc2ccccc2c1N=Nc1nccs1`, the growth is -5.47% (active).
